Test systems include RPMI-8226 leukemia; OVCAR-8 ovarian; OVCAR-5 ovarian; SK-OV-3 ovarian; IGROV1 ovarian; OVCAR-3 ovarian; NCI/ADR-RES ovarian; T-47D breast; BT-549 breast; MDA-MB-435 melanoma; SW-620 colon; MCF7 breast; HCT-116 colon; HCC-2998 colon; KM12 colon; OVCAR-4 ovarian; HS 578T breast.
Holding throughout (assay): NCI-60 one-dose screen, 48 h (100 = growth as untreated, 0 = no growth, -100 = all killed)
Holding throughout (conditions): 10 µM unless noted

About 83,000 compounds went through this panel and 20% of them were active in at least one assay; those are over-represented in the sample as a whole.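 Assay: single dose, 48 h. Readout: percent growth (0 = no net growth; negative = cell death). Active: <10.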 Values without a mark were called inactive. Active and inactive are the calls of the source.

Consider 10 compounds from PubChem BioAssay (NCI).

Consider `S=C(Nc1ccc(C2=NCCN2)cc1)Nc1ccc(C2=NCCN2)cc1`, for which the growth was 94.4% in the assay with RPMI-8226 leukemia; 96.2% in the assay with OVCAR-8 ovarian; 97.7% in the assay with OVCAR-5 ovarian; 108% in the assay with SK-OV-3 ovarian; 108% in the assay on IGROV1 ovarian; 110% with OVCAR-3 ovarian. The growth was 93.2% in the assay on NCI/ADR-RES ovarian; 83.2% in the assay with T-47D breast; 87.9% with BT-549 breast; 102% in the assay on MDA-MB-435 melanoma; 107% in the assay with SW-620 colon; 103% in the assay on MCF7 breast. Also, the growth in the assay on HCT-116 colon is 107%; with HCC-2998 colon it was 104%; with KM12 colon, 101%.

For `C=C(C)[C@@H]1C/C=C(/C=O)CC[C@@H]2O[C@@]2(C)CC/C=C(\C)CC1`, the growth in the assay with RPMI-8226 leukemia is -7.67% (active); in the assay with OVCAR-8 ovarian it was 105%; in the assay with OVCAR-5 ovarian, 97.2%; with OVCAR-4 ovarian, 122%; with IGROV1 ovarian it was 986%; in the assay with OVCAR-3 ovarian, 110%. The growth in the assay on HS 578T breast is 126%; in the assay on NCI/ADR-RES ovarian, 115%; with T-47D breast, 101%; in the assay with MDA-MB-435 melanoma, 107%; in the assay with SW-620 colon it was 115%; in the assay on HCT-116 colon, 105%. For the same compound, the growth in the assay with HCC-2998 colon was 126%.

With `COc1ccc(C(=O)Nc2nc(-c3ccc(Cl)cc3)cs2)cc1`, the growth in the assay with RPMI-8226 leukemia was 94.4%; with OVCAR-8 ovarian, 103%; in the assay on OVCAR-5 ovarian it was 87%; with OVCAR-4 ovarian it was 108%; with IGROV1 ovarian, 112%; with OVCAR-3 ovarian, 111%. Moreover, the growth with HS 578T breast is 94.3%; with NCI/ADR-RES ovarian, 120%; in the assay on T-47D breast, 89.1%; in the assay on BT-549 breast it was 105%; in the assay on MDA-MB-435 melanoma, 97.7%; with SW-620 colon, 96.3%. Besides, the growth in the assay on HCT-116 colon was 109%; with KM12 colon, 99.2%.

With `COc1c(C)c2c(c(O)c1C/C=C(\C)CCC(=O)OCCN1CCOCC1)C(=O)OC2`, the growth was 16% with RPMI-8226 leukemia; 16.9% in the assay with OVCAR-8 ovarian; 36.8% with OVCAR-5 ovarian; 31.4% with SK-OV-3 ovarian; 13% with IGROV1 ovarian; 36.1% in the assay with OVCAR-3 ovarian. Also, the growth in the assay on HS 578T breast was 50.4%; with NCI/ADR-RES ovarian, 21.5%; in the assay on T-47D breast it was 29.3%; in the assay on BT-549 breast it was 40.4%; with MDA-MB-435 melanoma, 26.2%; in the assay on SW-620 colon, 19.6%. Moreover, the growth was 14% in the assay on HCT-116 colon, 18.1% in the assay with HCC-2998 colon and 27.8% with KM12 colon.

Consider `Cn1cc(-c2csc(-c3c[nH]c4ncccc34)n2)c2cc(F)cnc21`, for which the growth in the assay on RPMI-8226 leukemia is 70.3%; with OVCAR-8 ovarian it was 77.5%; in the assay with OVCAR-5 ovarian, 87.1%; in the assay on OVCAR-4 ovarian it was 62.4%; with IGROV1 ovarian, 66.5%; in the assay on OVCAR-3 ovarian, 87.8%. In addition, the growth is 63% in the assay with NCI/ADR-RES ovarian; 43.7% in the assay on T-47D breast; 74.1% in the assay on BT-549 breast; 20% in the assay with MDA-MB-435 melanoma; 81.3% in the assay on SW-620 colon; 56.8% in the assay with MCF7 breast. Besides, the results for the growth in the assay with HCT-116 colon, in the assay on HCC-2998 colon and with KM12 colon were 59.8%, 62.2% and 49.4%, respectively.

With `CO[C@H]1/C=C/O[C@@]2(C)Oc3c(C)c(O)c4c(O)c(c(/C=N/N5CCN(C)CC5)c(O)c4c3C2=O)NC(=O)/C(C)=C\C=C\C(C)[C@H](O)[C@@H](C)[C@@H](O)[C@@H](C)[C@@H](OC(C)=O)[C@@H]1C` (stereo not given in full), the growth in the assay with RPMI-8226 leukemia was 108%; in the assay on OVCAR-8 ovarian it was 100%; in the assay on OVCAR-4 ovarian it was 103%; with SK-OV-3 ovarian it was 113%; in the assay with IGROV1 ovarian, 105%; in the assay with OVCAR-3 ovarian, 107%. Further, the growth in the assay with HS 578T breast is 109%; in the assay with NCI/ADR-RES ovarian, 105%; with T-47D breast, 107%; in the assay on BT-549 breast, 99.2%; in the assay with MDA-MB-435 melanoma it was 103%; in the assay with SW-620 colon, 107%. Moreover, the growth in the assay with MCF7 breast is 98.7%; in the assay with HCT-116 colon it was 101%; in the assay on HCC-2998 colon it was 99.5%; with KM12 colon it was 100%.

`Cn1c(N)c(N=O)c(=O)[nH]c1=O`: the growth was 83.9% in the assay with RPMI-8226 leukemia; 104% with OVCAR-8 ovarian; 106% in the assay with OVCAR-5 ovarian; 115% in the assay with SK-OV-3 ovarian; 107% with IGROV1 ovarian; 112% in the assay with OVCAR-3 ovarian. The growth with HS 578T breast is 99.8%; with NCI/ADR-RES ovarian, 103%; with T-47D breast, 98%; in the assay on BT-549 breast, 93.5%; in the assay on MDA-MB-435 melanoma, 108%; with SW-620 colon it was 107%. For the same compound, the growth in the assay on MCF7 breast was 106%; in the assay on HCT-116 colon, 104%; in the assay on HCC-2998 colon, 118%; with KM12 colon, 99%.

For `Cc1cc(NC(=O)Nc2cc(Cl)ccc2C)no1`, the growth in the assay on RPMI-8226 leukemia is 88.8%; in the assay on OVCAR-8 ovarian it was 110%; in the assay with OVCAR-5 ovarian, 104%; in the assay on OVCAR-4 ovarian, 99.6%; in the assay on IGROV1 ovarian it was 68.5%; in the assay on OVCAR-3 ovarian, 117%. In addition, the growth was 125% in the assay on HS 578T breast; 101% in the assay with NCI/ADR-RES ovarian; 89.4% with T-47D breast; 147% in the assay with BT-549 breast; 110% in the assay on MDA-MB-435 melanoma; 110% in the assay on SW-620 colon. Besides, the growth in the assay with HCT-116 colon was 104%; in the assay with HCC-2998 colon, 99.3%; in the assay with KM12 colon it was 107%.

Regarding `Cc1cc(C(=O)O)c(C)cc1C(=O)O`, the growth in the assay on RPMI-8226 leukemia is 102%; with OVCAR-8 ovarian, 104%; in the assay on OVCAR-5 ovarian, 96%; in the assay on SK-OV-3 ovarian, 106%; in the assay on IGROV1 ovarian, 85.3%; with OVCAR-3 ovarian it was 136%. Also, the growth in the assay with HS 578T breast was 122%; with NCI/ADR-RES ovarian, 105%; with T-47D breast it was 104%; in the assay with BT-549 breast, 103%; in the assay on MDA-MB-435 melanoma, 113%; with SW-620 colon, 114%. The growth in the assay with MCF7 breast was 96%; in the assay with HCT-116 colon, 105%; with HCC-2998 colon it was 95.1%; in the assay with KM12 colon it was 113%.

`Clc1ccc(CCC(Cn2ccnc2)Sc2c(Cl)cccc2Cl)cc1` (stereo not given): the growth in the assay on RPMI-8226 leukemia was 25.2%; in the assay with OVCAR-8 ovarian, 63.8%; in the assay on OVCAR-5 ovarian, 68%; in the assay on OVCAR-4 ovarian, 60.4%; in the assay with IGROV1 ovarian it was 59%; in the assay on OVCAR-3 ovarian it was 59.4%. The growth was 90.8% in the assay with HS 578T breast; 28.2% with NCI/ADR-RES ovarian; 39.5% in the assay on T-47D breast; 52% in the assay with BT-549 breast; 53.9% in the assay on MDA-MB-435 melanoma; 65.2% in the assay on SW-620 colon. The results for the growth in the assay with HCT-116 colon, in the assay on HCC-2998 colon and with KM12 colon were 23.2%, 56.6% and 51.8%, respectively.
